Hits are enriched below; roughly 9.2% of the tested compounds scored in any of these assays.
SMN2 splice enh – increases expression of the SMN2 splice variant; 210,000 tested, 2.8% active; Potency, µM (series often up to 46.1 µM), for inactives: top-dose activity change, positive = activation, actives largely listed as activators; HEK293 SMN2-luciferase splicing reporter, luminescence, 30-36 h; further: % of control where 0% means no effect; nearly all actives have a fitted effect of over 55% in size
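HEK293 cells carry an SMN2 minigene-luciferase reporter in which exon 7 inclusion puts luciferase in frame. Cells were seeded at 2000 cells/well, attached for 10-12 hours, then exposed to compounds for 30-36 hours at 37C before ONE-Glo luminescence.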
Rab9 prom act – activates the Rab9 promoter | Huh7 Rab9 promoter-luciferase reporter, luminescence, 24 h | Potency, µM (series often up to 9.22 µM), for the others: top-dose activation, negative = inhibition, most hits filed as activators | 320,000 tested, 2.8% active | AID 485297; further: % of control where 0% means no effect; nearly all actives have a fitted effect of over 60% in size
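Luciferase signal after 10 min detection reagent at ambient indicates Rab9 promoter upregulation; stably transfected Huh7 cells were treated 24 h with compound in DMSO at 37 °C, 5% CO2.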
NPC1 promoter act – activators of NPC1 promoter. 320,000 tested, 2.4% active. Huh7 NPC1 promoter luciferase reporter, 24 h. AID 485313. Potency, µM (series often up to 9.22 µM), without a hit: at the top dose activation, usual class: activators; further: % of control where 0% means no effect; nearly all actives have a fitted effect of over 60% in size
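Stably transfected Huh7 (NPC1 promoter→luciferase), 1500 cells/well in Opti-MEM + 10% FBS, 2 h settle, then compound 24 h at 37 °C. Luminescence after 10 min with Amplite reagent.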
ELG1 genotoxic – genotoxicity induction in ELG1-luciferase HEK293T cells. Potency, µM (doses to about 46 µM), for the others: at the top dose activity change, positive = activation, actives largely listed as activators. AID 504466. HEK293T ELG1-luciferase reporter, luminescence, 16 h. 330,000 tested, 1.3% active; further: % of control where 0% means no effect; nearly all actives have a fitted effect of over 60% in size
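Step 1: seed 2,000 HEK293T ELG1-luciferase cells per well. Step 2: add compound or DMSO, incubate 16 hr at 37 °C. Step 3: ONE-Glo, 30 min at room temperature, read luminescence.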
FLuc counter – counter-screen for miR-21 project: firefly luciferase inhibitors or activators. P08659. purified FLuc, Km substrates, luminescence inhibition. Potency, µM (doses to about 57.5 µM), for inactives: at the top dose activity change, negative = inhibition, hits mostly inhibitors. 360,000 tested, 6.9% active. AID 588342;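 further: plate controls were vehicle for no effect and reference inhibitor for full effect; nearly all actives have a fitted effect of over 55% in size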
Target sequence (P08659 whole entry, looked up): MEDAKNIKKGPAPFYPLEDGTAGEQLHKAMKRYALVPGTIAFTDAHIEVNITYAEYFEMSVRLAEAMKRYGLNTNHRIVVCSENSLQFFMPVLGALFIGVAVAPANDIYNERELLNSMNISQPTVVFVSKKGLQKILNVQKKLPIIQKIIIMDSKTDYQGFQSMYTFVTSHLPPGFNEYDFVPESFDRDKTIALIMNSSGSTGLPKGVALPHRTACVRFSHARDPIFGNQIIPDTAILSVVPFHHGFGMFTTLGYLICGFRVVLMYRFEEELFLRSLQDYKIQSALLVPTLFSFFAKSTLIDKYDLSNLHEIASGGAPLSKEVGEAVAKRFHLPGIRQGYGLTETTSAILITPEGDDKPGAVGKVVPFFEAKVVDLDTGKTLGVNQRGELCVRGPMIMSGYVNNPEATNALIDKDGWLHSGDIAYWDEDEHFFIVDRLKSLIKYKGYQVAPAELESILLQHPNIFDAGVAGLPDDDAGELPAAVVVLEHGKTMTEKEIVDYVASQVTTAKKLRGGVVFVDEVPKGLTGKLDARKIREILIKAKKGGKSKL
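Purified P. pyralis luciferase, 10 nM final, with Km-level 10 uM D-luciferin and 10 uM ATP in 50 mM Tris acetate pH 7.5, 10 mM Mg acetate, 0.01% Tween-20, 0.05% BSA; 6-point qHTS titration about 60 µM downward; luminescence read.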
ELG1 DNA repair – inhibitors of ELG1-dependent DNA repair in HEK293T cells | 330,000 tested, 2.3% active | Potency, µM (series often up to 46.1 µM), for the others: at the highest dose activity change, negative = inhibition, actives largely listed as inhibitors | HEK293T ELG1-luciferase reporter, luminescence, 16 h; DNA damage induced by 5-fluorouridine; further: on the % scale 0 is the no-effect control and ±100 the full control effect; nearly all actives have a fitted effect of over 55% in size
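In this reporter screen, reduction of luminescence relative to DMSO vehicle indicated activity. Compounds and 5-fluorouridine were added together to 2,000 cells per well, incubated for 16 hr at 37 °C, then developed with ONE-Glo.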
An asterisk follows results filed as active; [ ] = another dose, or the depositor's remark. The call rests on the fitted dose curve; in most records, active means well fitted curve in the direction sought with a large enough effect; inconclusive means small, poorly fitted or top-dose-only effect, or another doubt; inactive means no such curve, though single readings can be large; an effect the other way counts as inactive or inconclusive. Potency means the concentration at half of the fitted maximal effect.

Screening COc1ccc(C)cc1NC(=O)N1CCC(CN2CCC(C)CC2)CC1 returned FLuc counter 3%.
Screening Brc1ccc2oc(-c3ccn[nH]3)cc2c1 returned Rab9 prom act 2.5µM*, NPC1 promoter act 2.2µM*, ELG1 genotoxic inconclusive, FLuc counter 3µM* and ELG1 DNA repair inconclusive.
For Cc1nc2oc3ccc(F)cc3c(=O)c2cc1C(=O)O the results were Rab9 prom act -7%, NPC1 promoter act -1%, ELG1 genotoxic 6%, FLuc counter inconclusive and ELG1 DNA repair inconclusive.
For O=C1/C(=C\c2cccnc2)Sc2ccccc21 the results were SMN2 splice enh 13%, Rab9 prom act 2%, NPC1 promoter act 0%, ELG1 genotoxic inconclusive, FLuc counter 6.7µM* and ELG1 DNA repair inconclusive.
CN(C)c1ccc(C(C(=O)NCC2CCCO2)N(Cc2ccccc2)C(=O)c2snc(C(N)=O)c2N)cc1 (stereo not drawn) was read as Rab9 prom act 0%, NPC1 promoter act 1%, ELG1 genotoxic -12%, FLuc counter 0% and ELG1 DNA repair 12µM*.
`CCc1ccc(OCC(=O)NC2CCCCC2)c(Br)c1` gave Rab9 prom act 5%, NPC1 promoter act -2%, ELG1 genotoxic 8%, FLuc counter 3% and ELG1 DNA repair 12%.
For O=C(Nc1ccc(N2CCCC2)cc1)c1cccc(F)c1 the results were SMN2 splice enh 0.63µM*, Rab9 prom act 0.32µM*, NPC1 promoter act 0.35µM*, ELG1 genotoxic 0.37µM*, FLuc counter 1.3µM* and ELG1 DNA repair inconclusive.
CCN(CC)S(=O)(=O)c1cc(NC(=O)c2ccc(Br)s2)ccc1C was read as SMN2 splice enh -12%, Rab9 prom act 1%, NPC1 promoter act 20%, ELG1 genotoxic 5%, FLuc counter 12µM* and ELG1 DNA repair inconclusive.
O=C(c1ccco1)N1CCn2c1nc1ccccc12 was read as SMN2 splice enh 11µM*, Rab9 prom act inconclusive, NPC1 promoter act inconclusive, ELG1 genotoxic inconclusive, FLuc counter inconclusive and ELG1 DNA repair inconclusive.
Screening CCOc1ccc2oc(C(=O)NC(C)(C)CC)c(C)c2c1 returned SMN2 splice enh inconclusive, Rab9 prom act 2.5µM*, NPC1 promoter act inconclusive, ELG1 genotoxic inconclusive, FLuc counter 17µM* and ELG1 DNA repair inconclusive.
CN(C)c1ccc(-c2cc(NCc3ccccc3)ncn2)cc1 was read as SMN2 splice enh 0.79µM*.
For COc1ccc(-c2cc(C(F)(F)F)nc(-n3cc(Cl)cn3)n2)cc1 the results were SMN2 splice enh -44%, Rab9 prom act -2%, NPC1 promoter act -8%, ELG1 genotoxic -12%, FLuc counter 0% and ELG1 DNA repair 23µM*.
CCOC(=O)c1ccccc1NC(=O)CSc1ccc(-c2sc(-c3ccccc3)nc2C)nn1 was read as FLuc counter -7%.
For Cc1cccc(CC(C)NC(=O)c2cc(COc3ccc(C)c(C)c3)on2)n1 (stereo not drawn) the results were Rab9 prom act inconclusive, NPC1 promoter act inconclusive, ELG1 genotoxic 18%, FLuc counter 21µM* and ELG1 DNA repair inconclusive.
`c1ccc2sc(SCc3ccc(-c4nnco4)cc3)nc2c1` gave SMN2 splice enh 13µM*, Rab9 prom act 3.2µM*, NPC1 promoter act 1.4µM*, ELG1 genotoxic inconclusive, FLuc counter 4.8µM* and ELG1 DNA repair inconclusive.
`Cc1cc(NCCCn2ccnc2)n2nc(-c3ccc(Cl)cc3)cc2n1` gave SMN2 splice enh 3%, Rab9 prom act 21%, NPC1 promoter act inconclusive, ELG1 genotoxic 13%, FLuc counter inconclusive and ELG1 DNA repair inconclusive.
For Cc1ccc(C2CC(C(F)(F)F)n3nc(C(=O)NCc4c(C)nn(C)c4C)c(Cl)c3N2)cc1 (stereo not drawn) the results were SMN2 splice enh -48%, Rab9 prom act -14%, NPC1 promoter act -7%, ELG1 genotoxic -4%, FLuc counter 2% and ELG1 DNA repair 12µM*.
CCCn1nc2cc(C(=O)NCCc3cccs3)ccc2c1OCC was read as SMN2 splice enh 16µM*, Rab9 prom act inconclusive, NPC1 promoter act inconclusive, ELG1 genotoxic 15%, FLuc counter inconclusive and ELG1 DNA repair inconclusive.
For CCc1nnc(NC(=O)c2cccc(C(=O)Nc3nnc(CC)s3)n2)s1 the results were SMN2 splice enh -95%, Rab9 prom act -42%, NPC1 promoter act -32%, ELG1 genotoxic -8%, FLuc counter 19µM* and ELG1 DNA repair 13µM*.
For COc1ccc(C(=O)CCc2ccccc2)cc1 the results were Rab9 prom act inconclusive, NPC1 promoter act inconclusive, ELG1 genotoxic inconclusive, FLuc counter 17µM* and ELG1 DNA repair inconclusive.
O=C(O)CSc1c2c(nc3cc(C(=O)Nc4ccc(F)c(Cl)c4)ccc13)CCCC2 was read as Rab9 prom act 0%, NPC1 promoter act 2%, ELG1 genotoxic 0%, FLuc counter -5% and ELG1 DNA repair 13%.
CC1(CCc2ccccc2)NC(=O)N(CC(=O)Nc2c(F)cccc2F)C1=O (stereo not drawn) was read as ELG1 genotoxic 2% and ELG1 DNA repair -1%.
CN(Cc1ccccc1)C(=O)c1ccc(NC(=O)Cc2cccc(NC(=O)C3CCCN(C(=O)C4CCCCC4)C3)c2)cc1 (stereo not drawn) was read as Rab9 prom act -2%, NPC1 promoter act 2%, ELG1 genotoxic -4%, FLuc counter -10% and ELG1 DNA repair 15µM*.
CCN(CC)CCNC(=O)c1ccc2c(c1)N(Cc1ccccc1)C(=O)c1ccccc1S2=O (stereo not drawn) was read as SMN2 splice enh -18% and FLuc counter 1%.
For CNc1ccc(/C=C(\C#N)C(=O)Nc2ccccn2)cc1[N+](=O)[O-] the results were Rab9 prom act 0%, NPC1 promoter act 2%, ELG1 genotoxic 0%, FLuc counter 0% and ELG1 DNA repair 16%.
O=C(NC1CCCC1)c1cc2c(ccc3ccccc32)o1 was read as SMN2 splice enh 13µM*, Rab9 prom act 1µM*, NPC1 promoter act 1.4µM*, ELG1 genotoxic 4.6µM*, FLuc counter 6µM* and ELG1 DNA repair inconclusive.
`CCn1c(CN2CCCCC2)nc2cc(NC(=O)COc3ccc(C(C)(C)C)cc3)ccc21` gave FLuc counter 0%.
